Potency data for 25 compounds are collected here from PubChem BioAssay (NCATS).

Records with an inconclusive call do not appear. A call without a number means that no potency is given here. The source made the active and inactive calls. The call rests on the fitted dose curve; in most records, active means well fitted activation curve with a large enough effect; inconclusive means small, poorly fitted or top-dose-only effect; inactive means flat fitted curve, though single readings scatter.
Potency means the concentration at half of the fitted maximal effect.

For the experiment, the target named is D(1A) dopamine receptor (Homo sapiens) (UniProt P21728). In words: HTS Assay for Allosteric Agonists of the Human D1 Dopamine Receptor: Primary Screen for Agonists (AID 488981). Particulars: Inducible HEK293 T-REx D1 cells, calcium-flux fluorescence, 180 s kinetic; series mostly up to 41.8 µM. From the text: Dopamine receptors (DARs) are involved in the etiology and/or therapy of a number of neuropsychiatric and endocrine disorders. For instance, all receptor-based antiparkinsonian drugs work via stimulating the […] DAR subtype whereas all FDA-approved antipsychotic agents are antagonists of this receptor. […] There are three different types of allosteric modulators that we are seeking, two of which will stimulate or augment receptor signaling, allosteric agonists and potentiators, while the third, allosteric antagonists, will attenuate receptor signaling. The present primary screening assay measures compound agonism by tracking calcium flux in a […], inducible Hek293 Trex D1 cell line.
D(1A) dopamine receptor (Homo sapiens), sequence (P21728 whole entry, looked up): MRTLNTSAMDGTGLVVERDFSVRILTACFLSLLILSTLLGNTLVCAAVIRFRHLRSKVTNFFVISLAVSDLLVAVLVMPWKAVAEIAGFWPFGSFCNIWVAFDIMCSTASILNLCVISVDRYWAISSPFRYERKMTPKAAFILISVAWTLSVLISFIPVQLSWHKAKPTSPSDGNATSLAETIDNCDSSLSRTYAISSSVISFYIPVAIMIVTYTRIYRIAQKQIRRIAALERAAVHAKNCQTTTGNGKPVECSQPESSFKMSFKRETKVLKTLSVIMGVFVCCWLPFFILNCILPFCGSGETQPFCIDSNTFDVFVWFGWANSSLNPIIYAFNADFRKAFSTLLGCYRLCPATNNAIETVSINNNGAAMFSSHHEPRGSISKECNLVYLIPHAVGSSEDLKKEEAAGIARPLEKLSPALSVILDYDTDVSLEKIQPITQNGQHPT
Freshly passaged cells are plated in 1536 well black, clear bottom plates at a density of 4000 cells/well in 3 ul of complete media containing 1x tetracycline inducer. After an overnight incubation at 30 C in 5% CO2, cells are loaded with 2 ul of the no wash Calcium Assay Kit (ABD Bioquest) and incubated at room temperature for 30 to 90 minutes. A 10 cycle (1 second/cycle) baseline measurement is taken and then the FDSS online 1536 pintool delivers 23 nl of compound library (as well as dopamine controls) to the plate. The plate is measured for kinetically at 1 cycle/sec for 180 seconds and is considered to be the agonist portion of the assay (eg, compounds which activate a positive calcium response during this portion are flagged as potential agonists). Following the 180 second read, 1 ul of an EC20 of dopamine is delivered by an onboard pipette head. Measurements are taken kinetically for an additional 180 seconds.
For `CN1C2CCC1CC(OC(=O)c1c[nH]c3ccccc13)C2` (stereo not given), the Potency result was “inactive”. In the case of `CC(=O)O[C@H]1C[C@@H]2CC[C@@H]3[C@H](CC[C@@]4(C)[C@H]3C[C@H]([N+]3(C)CCCCC3)[C@@H]4OC(C)=O)[C@@]2(C)C[C@@H]1[N+]1(C)CCCCC1`, the Potency entry is “inactive”. For `CCCC1O[C@@H]2C[C@H]3[C@@H]4CCC5=CC(=O)C=C[C@]5(C)[C@H]4[C@@H](O)C[C@]3(C)[C@]2(C(=O)CO)O1` (stereo not given in full) the value was “inactive”; for `CC(CCc1ccccc1)NCC(O)c1ccc(O)c(C(N)=O)c1` (stereo not given), “inactive”. For `CNCCC=C1c2ccccc2CCc2ccccc21` the value was 20 µM (active). For `CNCCC(Oc1ccccc1C)c1ccccc1` (stereo not given) the value was “inactive”.

On to `C1CCc2nnnn2CC1`, for which the Potency entry is “inactive”. Turning to `N[C@H](CO)C(=O)O`, the Potency result was “inactive”. Turning to `C[N+]1(CCCCC[N+]2(C)CCCC2)CCCC1`, the Potency result was “inactive”.

Regarding `COc1cc(NS(C)(=O)=O)ccc1Nc1c2ccccc2nc2ccccc12`, the Potency entry was “inactive”. For `O=C1CCC(c2ccc(-n3ccnc3)cc2)=NN1` the value was “inactive”; for `CCCn1c(=O)[nH]c(=O)c2[nH]cnc21`, “inactive”; for `Oc1ccc(O)cc1`, “inactive”. Then `O=C(O)c1cc2cc(Cc3cccnc3)ccc2o1`, with “inactive”.

For `Nc1cc(Cl)c(NC2=NCCN2)c(Cl)c1`, the Potency entry is “inactive”. For `CC(C)COC(=O)OCN1C(=O)CN(CCN2CC(=O)N(COC(=O)OCC(C)C)C(=O)C2)CC1=O` the value was “inactive”; for `C[C@@H]1C(=O)NC2=Nc3cccc(Cl)c3CN21`, “inactive”.

On to `CCC(NC(C)C)C(O)c1ccc(O)c(O)c1` (stereo not given), for which the Potency entry was “inactive”. For the compound `COc1cc2c(cc1O)CC[C@@H]1[C@@H]2CC[C@]2(C)[C@@H](O)CC[C@@H]12`, the Potency result is “inactive”. Then `N[C@@H](Cc1cnc[nH]1)C(=O)O`, with “inactive”; and `CC[C@H](C)C(=O)O[C@H]1CCC=C2C=C[C@H](C)[C@H](CC[C@@H]3C[C@@H](O)CC(=O)O3)[C@H]21`, with “inactive”; and `COC(=O)[C@H]1[C@H]2C[C@H]3c4[nH]c5ccccc5c4CCN3C[C@H]2CC[C@@H]1O`, with “inactive”.

Regarding `CC(C)C[C@H]1C(=O)N2CCC[C@H]2[C@]2(O)O[C@](NC(=O)[C@@H]3C=C4c5cccc6[nH]c(Br)c(c56)C[C@H]4N(C)C3)(C(C)C)C(=O)N12`, the Potency result is “inactive”. For `CC1(C)CCC(NC(=O)[C@@H](N)CCC(=O)O)CC1` the value was “inactive”; for `C[C@]12CC[C@@H]3c4ccc(O)cc4CC[C@H]3[C@@H]1CC[C@@H]2O`, “inactive”.
